Shown are actives, neighbours in structure and some others; about 3.6% of the full set was active somewhere.
Pf apPOL inh: Pf-apPOL DNA polymerase inhibition; Recombinant Pf-apPOL, molecular beacon fluorescence, 1.5 h; inhibition, % at 10 µM; 210,000 tested, 0.25% active; AID 1794808
mHTT-CaM PPI inh: mHTT-calmodulin interaction abrogation; P42858; AlphaScreen His-mHTT/GST-CaM binding, luminescence; inhibition, % at 15 µM; 190,000 tested, 3.6% active;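 also: 0% = both proteins with DMSO and 100% = one protein alone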
Numbers without * were called inactive; . = no result shown; + = active, no number. Rule as the data show it: active = inhibition above about 50%; inactive = the rest.

SMILES | Pf apPOL inh | mHTT-CaM PPI inh
CC(C)c1nnc2n1CCN(C(=O)c1ccc3c(c1)OCO3)C2 | -1.6 | 2.1
Cc1cccc(NC(=O)CC2SC(=N)NC2=O)c1 (stereo not drawn) | -4.3 | 2.0
COc1ccc(N2CCN(Cc3ccc(F)cc3)C(C)C2=O)c(OC)c1 (stereo not drawn) | -1.3 | 17.4
CCc1cc2c(=O)c(-c3nc4ccccc4n3C)c(COCC(=O)O)oc2cc1OC(=O)C(C)(C)C | -3.0 | 51.4*
Cc1ccc(-c2cncc(C(=O)NCc3ccc4c(c3)OCO4)c2)cc1 | -11.4 | -2.0
COc1ccc([C@H]2C[C@H](O)[C@@H](n3cc(-c4ccc(F)cc4)nn3)CN2CC2CCCCC2)cc1 | 1.1 | 69.3*
Cc1ccc(NC(=O)Cn2c(C(C)C)nc3c(c2=O)CCN(Cc2ccccc2)C3)c(C)c1 | -6.5 | -1.7
CC(C)c1ccc(OCC(=O)NC2CCCC(O)C2)cc1 (stereo not drawn) | 1.3 | 2.6
CCNC(=O)C1CCc2sc(C(=O)N(C)C)cc2C1 (stereo not drawn) | -3.2 | -4.6
COc1ccc(C=C2Oc3cc(OC(C)=O)ccc3C2=O)cc1OC | -0.8 | -1.9
Cc1ccnc(N2CCC(C(=O)NCCN3CCCCC3C)CC2)n1 (stereo not drawn) | 0.9 | -5.8
Cc1ccccc1C(=O)Nc1c2c(nn1C(C)(C)C)CSC2 | -8.1 | 32.0
COc1ccc(CNC(=O)C2CC(=O)N(CCc3c[nH]c4ccc(Cl)cc34)C2)cc1 (stereo not drawn) | -0.4 | 73.6*
COc1ccc(NCC2CCCCC2)cc1 | -0.5 | 73.4*
COc1ccc(OC)c2sc(N(CCN(C)C)C(=O)c3cccc(SC)c3)nc12 | 1.9 | 18.2
Cn1c(=O)[nH]c(=O)c2c1nc(SCC(O)CO)n2CC(N)=O (stereo not drawn) | 64.6* | -3.0
COC(=O)CNC(=O)NCCC1CCN(S(=O)(=O)c2ccc(C)cc2)CC1 | -4.9 | 39.5
COc1ccc(NC(=O)[C@@H]2CC=C[C@@H]3CCN(Cc4ccc(Cl)c(Cl)c4)C(=O)[C@@H]32)cc1 | -6.4 | 96.2*
COc1cccc2c1OC(C)(C)N1N=C(c3cccs3)CC21 (stereo not drawn) | -25.6 | 61.0*
CCN(CC)c1ccc(NC(=O)COc2ccccc2OC)cc1 | -3.0 | 56.4*
CCOc1cccc(C(Nc2cccc(C)n2)c2ccc3ccc(C)nc3c2O)c1 (stereo not drawn) | -58.2 | 70.0*
COc1ccc(S(=O)(=O)N=C2C=C(Nc3ccccc3OC)C(=O)c3ccccc32)cc1 | 0.2 | 91.0*
Cc1ccc(CN2CCc3nc(N4CCN(c5ccccc5)CC4)ncc3C2)cc1 | 2.8 | 27.8
O=[N+]([O-])c1cc(C=Nc2cc(Cl)ccc2O)ccc1Cl | -0.6 | 64.0*
Cc1noc(C)c1S(=O)(=O)N1CCOCC1 | -10.0 | .
SMILES | Pf apPOL inh | mHTT-CaM PPI inh
c1ccc(C2CCC(NCCc3c[nH]c4ccccc34)CC2)cc1 (stereo not drawn) | -4.0 | 77.1*
O=C1CCc2c1[nH]c1ccc(C3CCCCC3)cc21 | 3.9 | 10.0
O=[N+]([O-])c1ccccc1CN1CCOCC1 | 2.6 | 2.1
O=c1oc(-c2ccccc2Cl)nc2c1cnn2-c1ccccc1 | -3.1 | 90.0*
CCCNC(=O)C(C)Sc1nc2nc(C)cc(C)n2n1 (stereo not drawn) | -4.1 | -10.0
CC(C)(C)n1nc2c(c1NC(=O)c1ccc(F)cc1)CSC2 | -3.6 | 58.0*
OC[C@@H]1[C@@H](c2ccc(F)cc2)C(c2ccccc2)=NN1c1ccccc1 | -4.4 | 88.7*
COc1ccccc1CC(=O)N1CCN(c2ccccn2)CC1 | -5.0 | -0.6
O=C(CCC(=O)N1CC2CCCN2c2ccccc21)NCCN1CCCCCC1 (stereo not drawn) | -5.4 | 40.6
COc1ccccc1C(=O)Nc1ccc(C)cc1[N+](=O)[O-] | -2.8 | -0.6
O=C(Nc1cccc(C(F)(F)F)c1)c1ccc(Cl)cc1 | -6.6 | .
COc1ccc(CN(CCC(c2ccccc2OC)C2CCOC(C)(C)C2)C(C)=O)cc1 (stereo not drawn) | -3.0 | 22.0
Cc1cccc(OCC(=O)N2CCC3(CC2)NC(=O)N(Cc2ccc(F)cc2)C3=O)c1 | -5.1 | 28.6
COc1cc(N=c2oc3c(O)cc(C(C)(C)C)cc3cc2C(N)=O)cc(OC)c1 | -8.5 | 56.4*
O=C(Cc1ccc(Cl)cc1)NC1CCN(c2ccc(F)cc2)C1=O (stereo not drawn) | -4.5 | 2.8
CC(Oc1cc2oc(=O)cc(-c3ccccc3)c2cc1Cl)C(=O)O (stereo not drawn) | -1.1 | 100.0*
Cc1oc(C2CCN(S(=O)(=O)c3cccs3)CC2)nc1C(=O)N1CCCCC1 | -6.3 | -0.7
CCOc1cc(C=C2C(=O)c3ccccc3C2=O)cc(I)c1O | -9.4 | 58.0*
O=C(CCC1CCN(c2cc(NC3CC3)ncn2)CC1)NCc1ccccn1 | 4.6 | 6.4
O=C(Nc1ccccc1C(F)(F)F)N1CCC2(CC1)Nc1ccccc1-n1cccc12 | -0.2 | 36.2
COCc1[nH]nc2c1C(c1cccs1)C(C#N)=C(N)O2 (stereo not drawn) | . | -6.2
Cc1ccc(N2C(=O)CSC2c2ccc([N+](=O)[O-])cc2)cc1F (stereo not drawn) | -1.6 | 11.0
Cn1c(=O)c2[nH]c(Br)c(Br)c2n(C)c1=O | . | -5.1

From PubChem
